Reference: PubChem BioAssay (EPA / NIEHS)
Inconclusive results are not listed. More than one record can exist for a structure, and the calls need not agree. Activity calls are given as the source filed them. Rule for the calls, unless noted: active = hit-call score of the fitted dose curve at least 0.9, where 1 is the maximum; inactive = score below 0.9.

What was measured:
DIO3 (gene 1735) = assay: CCTE_GLTED_hDIO3: CCTE's human Deiodinase 3 (DIO3) Inhibition Assay, Great Lakes Toxicology and Ecology Division (GLTED) Lab (AID 2284055; active = hit-call score of the fitted dose curve at least 0.9, where 1 is the maximum;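 for AC50: potency is for inhibition seen as loss of released iodide signal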)
Method in brief: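 Steps: incubate adenovirus-produced hDIO3 with chemical for 3 hours; detect freed iodide via cerium-arsenic Sandell-Kolthoff colorimetry; compare with DMSO baseline.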

[1] = CCTE_Shafer_MEA_dev_per_network_spike_spike_percent: CCTE's Neural Network Formation Assay for Percent of Spikes in a Network Spike, Shafer Lab (AID 2284054)
Method in brief: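 Read-out: percent of spikes falling in a 0.05 s window at network-spike peak, from spontaneous MEA recordings on days 5, 7, 9 and 12; trapezoidal AUC; loss of signal versus DMSO. Rat cortical cultures, compound present throughout.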

[2] = CCTE_Shafer_MEA_dev_LDH: CCTE's Lactate Dehydrogenase Assay for Cytotoxicity in the Neural Network Formation Assay, Shafer Lab (AID 2284068; active = hit-call score of the fitted dose curve at least 0.9, where 1 is the maximum;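 note: exposure for twelve days from plating with re-dosing on DIV 5 and 9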)
Method in brief: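 Rat cortical primary neurons, MEA culture; dosing day 0–12, full medium plus compound exchange DIV 5, 9. Read-out: LDH enzyme activity, spectrophotometric. DMSO = negative control/baseline; signal loss → cytotoxicity.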

[3] = CCTE_Shafer_MEA_dev_mutual_information_norm: CCTE's Neural Network Formation Assay for Mutual Information Normalization, Shafer Lab (AID 2284091);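 for AC50: mutual information between electrodes summarised as area under curve across four recording days; potency is for a decrease in mutual information relative to DMSO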
Method in brief: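 Neurons from rat cortex were seeded at 1.5 x 10^5 cells/well onto PEI-coated MEAs in a laminin drop, then exposed to compound from day 0 for twelve days. Network recordings on four days gave mutual information, summarised by AUC relative to DMSO.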

[4] = CCTE_Shafer_MEA_dev_AB: CCTE's Alamar Blue Assay for Cytotoxicity in the Neural Network Formation Assay, Shafer Lab (AID 2284083; active = hit-call score of the fitted dose curve at least 0.9, where 1 is the maximum;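 note: resazurin reduction fluorescence as viability of cultured neurons; twelve days of exposure from plating with re-dosing on DIV 5 and 9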)
Method in brief: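 Rat cortical primary cultures, 1.5 x 10^5 cells/well on MEA; continuous compound exposure over 12 days of network development, re-dosed with full medium change DIV 5 and 9. Alamar Blue fluorescence; loss of signal = cytotoxicity vs DMSO baseline.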

[5] = IUF_NPC1b_proliferation_BrdU_72hr: Leibniz Research Institute for Environmental Medicine (IUF) 72-hour Neural Progenitor Cell Bromodeoxyuridine (BrdU) Proliferation Assay (NPC1b) (AID 2284207)
Method in brief: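 Luminescent BrdU ELISA measured DNA synthesis during the last 16 h of a 72 h exposure of primary human neural progenitor spheres grown with EGF and FGF. Signal was fitted relative to DMSO controls.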

[6] = IUF_NPC1a_proliferation_area_72hr: Leibniz Research Institute for Environmental Medicine (IUF) 72-hour Neural Progenitor Cell Proliferation Area Assay (NPC1a) (AID 2284208)
Method in brief: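 Proliferation read as increase in sphere area by phase-contrast imaging over 72 h continuous compound exposure (no renewal) of hNPC spheres grown with EGF/FGF at 37C, 5% CO2. Growth-factor withdrawal served as positive control; DMSO as baseline.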

[7] = IUF_NPC1_viability_72hr: Viability Assessment at 72 hours in the Leibniz Research Institute for Environmental Medicine (IUF) Neural Progenitor Cell Proliferation Assay (NPC1) (AID 2284209)
Method in brief: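 Three-day continuous exposure of human neural progenitor spheres under EGF/FGF-driven proliferation; cell viability scored by alamar blue signal versus DMSO.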

[8] = CCTE_Mundy_HCI_Cortical_Synap_Neur_Matur_NeuriteSpotCountPerNeuriteLength: CCTE's Synaptogenesis and Neurite Maturation Assay in rat cortical cells for Neurite Spot Count per Neurite Length, Mundy Lab (AID 2284210)
Method in brief: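 Read-out: synaptophysin puncta counted along MAP2-stained neurites, normalised to neurite length, by automated high-content imaging. Rat cortical cells; AraC DIV 5; chemical dosing DIV 7; termination DIV 12. DMSO baseline.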

[9] = CCTE_Mundy_HCI_Cortical_NOG_NeuriteLength: CCTE's Neurite Outgrowth Assay in rat cortical cells for Neurite Length, Mundy Lab (AID 2284213)
Method in brief: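 First, rat primary cortical cells were plated and, 2 h later, given test chemical as a 1/10 dilution. Finally, βIII-tubulin immunostaining enabled automated imaging of neurite length.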

[10] = CCTE_Mundy_HCI_Cortical_Synap_Neur_Matur_NeuriteLength: CCTE's Synaptogenesis and Neurite Maturation Assay in rat cortical cells for Neurite Length, Mundy Lab (AID 2284214)
Method in brief: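 DMSO-normalised neurite length, from high-content imaging of anti-MAP2-stained rat cortical cells fixed at DIV 12. Glia were suppressed with AraC (DIV 5) before chemical exposure from DIV 7.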

[11] = CCTE_Mundy_HCI_Cortical_Synap_Neur_Matur_NeuriteSpotCountPerNeuron: CCTE's Synaptogenesis and Neurite Maturation Assay in rat cortical cells for Neurite Spot Count per Neuron Count, Mundy Lab (AID 2284215)
Method in brief: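 High-content imaging counts synaptophysin puncta along MAP2-labelled neurites per neuron after chemical exposure of rat cortical cells from DIV 7 to termination at DIV 12 (AraC added DIV 5). Loss of signal relative to DMSO.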

[12] = TAMU_PeakParms_SingleDonor1434_Chronotropy: Texas A&M University (TAMU) 1.5-hr Human Induced Pluripotent Stem Cell (iPSC)-derived Cardiomyocytes Calcium (Ca+2) Flux Assay for Cardiotoxicity: Chronotropy (changes in peak frequency) (AID 2284217); settings: actives raise or lower the signal
Method in brief: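 iPSC-CMs, donor 1434; 4 conc (0.2–100 uM), 0.5% v/v DMSO, 90 min, 37C/5% CO2; Ca2+ flux fluorescence → peak.freq.avg; peak.freq.avg = 0 dropped; bidirectional fit vs DMSO; EC05 POD.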

[13] = CCTE_Mundy_HCI_Cortical_Synap_Neur_Matur_SynapseCount: CCTE's Synaptogenesis and Neurite Maturation Assay in rat cortical cells for Synapse Count, Mundy Lab (AID 2284218)
Method in brief: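 Endpoint: synapses/neuron by HCI (synaptophysin puncta on MAP2-labelled neurites, Hoechst nuclei). Rat primary cortical cells, AraC DIV 5, dosed DIV 7, fixed DIV 12; DMSO negative control.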

[14] = CCTE_Mundy_HCI_hN2_NOG_NeuriteCount: CCTE's Neurite Outgrowth Assay in human hN2 cells for Neurite Count, Mundy Lab (AID 2284219; active = hit-call score of the fitted dose curve at least 0.9, where 1 is the maximum)
Method in brief: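 In this morphology assay, hNP1-derived neurons received test chemical 2 h post-plating and were fixed two days later in warm paraformaldehyde/sucrose containing Hoechst 33342. Neurites, labelled by rabbit anti-βIII-tubulin (1:800) and Alexa Fluor-488 (1:500), were counted automatically.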

[15] = UKN2_HCS_IMR90_neural_migration: University of Konstanz (UKN) Leist Lab Neural Crest Cell Migration Assay in human induced IMR90 Pluripotent Stem Cells (UKN2) (AID 2284204); settings: actives raise or lower the signal
Method in brief: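 Stopper-exclusion migration (cMINC), human iPSC-derived neural crest cells; N2-S + EGF/FGF; compound added 24 h post-stopper removal, 24 h exposure. Readout: calcein-AM/Hoechst 30 min, HCS fluorescence imaging; bidirectional fitting, DMSO baseline.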

[16] = CCTE_Mundy_HCI_Cortical_Synap_Neur_Matur_BPCount: CCTE's Synaptogenesis and Neurite Maturation Assay in rat cortical cells for Branch Point Count, Mundy Lab (AID 2284211)
Method in brief: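 In this multiplexed morphology assay, cortical cells from rat receive chemicals at DIV 7 and are fixed at DIV 12, then immunostained and imaged; branch points are counted, with DMSO as baseline.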

[17] = CCTE_Mundy_HCI_Cortical_NOG_NeuriteCount: CCTE's Neurite Outgrowth Assay in rat cortical cells for Neurite Count, Mundy Lab (AID 2284212);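 note: cells fixed about two days after chemical exposure began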
Method in brief: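 Rat cortical primary cells; compound added 2 h post-plating, 1/10 dilution of working solution. Anti-betaIII-tubulin/AF488 ICC; ArrayScan neurite count vs DMSO.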

[18] = CCTE_Mundy_HCI_Cortical_Synap_Neur_Matur_NeuriteCount: CCTE's Synaptogenesis and Neurite Maturation Assay in rat cortical cells for Neurite Count, Mundy Lab (AID 2284222);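 note: exposure from day 7 to day 12 in vitro with readout at day 12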
Method in brief: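 Primary rat cortical cells were plated, treated with AraC at DIV 5, then exposed to chemicals from DIV 7 through DIV 12. After fixation and immunostaining for MAP2 and synaptophysin, imaging quantified neurites, with DMSO as the negative control.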

[19] = CCTE_Shafer_MEA_acute_LDH: CCTE's Lactate Dehydrogenase Assay for Cytotoxicity in the Neural Acute Assay, Shafer Lab (AID 2284086; active = hit-call score of the fitted dose curve at least 0.9, where 1 is the maximum;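 note: active means LDH release rises above DMSO vehicle level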)
Method in brief: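 Cytotoxicity readout: spectrophotometric LDH activity in supernatant of rat primary cortical neurons, post-plating day 13 or 15, sampled after 40 min compound exposure; signal gain relative to DMSO baseline.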

## O=C(O)C(F)(F)C(F)(F)C(F)(F)C(F)(F)C(F)(F)C(F)(F)C(F)(F)C(F)(F)C(F)(F)C(F)(F)C(F)(F)C(F)(F)C(F)(F)F
DIO3 (gene 1735)
  AC50: 33.1 µM (active)

## O=C(O)C(F)(F)C(F)(F)C(F)(F)C(F)(F)C(F)(F)C(F)(F)C(F)(F)C(F)(F)Cl
[1]
  outcome: inactive
[2]
  outcome: inactive
[3]
  outcome: inactive

## OCC(F)(F)C(F)(F)C(F)(F)C(F)F
[1]
  outcome: inactive
[2]
  outcome: inactive
[4]
  outcome: inactive
[3]
  outcome: inactive

## OCCCC(F)(F)C(F)(F)C(F)(F)F
[1]
  outcome: inactive
[2]
  outcome: inactive
[3]
  outcome: inactive

## OC[C@@H](O)[C@@H](O)[C@H](O)[C@@H](O)CO
[1]
  outcome: inactive
[2]
  outcome: inactive
[4]
  outcome: inactive
[3]
  outcome: inactive
[5]
  outcome: inactive
[6]
  outcome: inactive
[7]
  outcome: inactive
[8]
  outcome: inactive
[9]
  outcome: inactive
[10]
  outcome: inactive
[11]
  outcome: inactive
[12]
  outcome: inactive
[13]
  outcome: inactive
[14]
  outcome: inactive

## O=P(O)(O)OCCC(F)(F)C(F)(F)C(F)(F)C(F)(F)C(F)(F)C(F)(F)F
[1]
  outcome: inactive
[2]
  AC50: 21.5 µM (active)
[4]
  AC50: 24.7 µM (active)
[3]
  outcome: inactive

## FC(F)(F)C(F)(F)C(F)(F)C(F)(F)C(F)(F)C(F)(F)CC1CO1 (centres undefined)
[1]
  outcome: inactive
[3]
  outcome: inactive

## CC(CCl)OP(=O)(OC(C)CCl)OC(C)CCl (centres undefined)
[1]
  AC50: 50 µM (active)
  outcome: inactive
[2]
  AC50: 50 µM (active)
  outcome: inactive
[4]
  outcome: inactive
[3]
  outcome: inactive
[15]
  outcome: inactive
[5]
  outcome: inactive
[6]
  outcome: inactive
[7]
  outcome: inactive
[8]
  outcome: inactive
[16]
  outcome: inactive
[17]
  outcome: inactive
[9]
  outcome: inactive
[10]
  outcome: inactive
[11]
  outcome: inactive
[13]
  outcome: inactive
[18]
  outcome: inactive

## COC(=O)CCC(F)(F)C(F)(F)C(F)(F)C(F)(F)F
[1]
  outcome: inactive
[2]
  outcome: inactive
[3]
  outcome: inactive

## CCN(Cc1cccc(S(=O)(=O)O)c1)c1ccc(C(=C2C=CC(=[N+](CC)Cc3cccc(S(=O)(=O)O)c3)C=C2)c2ccc(O)cc2S(=O)(=O)[O-])cc1
DIO3 (gene 1735)
  AC50: 51.3 µM (active)

## c1ccc(B(c2ccccc2)c2ccccc2)cc1
DIO3 (gene 1735)
  AC50: 100 µM (active)

## OCC(F)(F)C(F)(F)C(F)(F)C(F)(F)C(F)(F)C(F)F
[1]
  outcome: inactive
[2]
  outcome: inactive
[4]
  outcome: inactive
[3]
  outcome: inactive

## O=C(O)C=C(C(F)(F)F)C(F)(F)F
[1]
  outcome: inactive
[2]
  outcome: inactive
[3]
  outcome: inactive

## CC(Cc1ccc(O)c(O)c1)C(C)Cc1ccc(O)c(O)c1 (centres undefined)
DIO3 (gene 1735)
  AC50: 0.0863 µM (active)

## CCCCC(CC)COP(=O)(O)OCC(CC)CCCC (centres undefined)
[19]
  outcome: inactive

## FC(F)(F)C(F)(F)CNCC(F)(F)C(F)(F)F
[1]
  outcome: inactive
[3]
  outcome: inactive

## C=CC(=O)OCC(F)(F)C(F)(F)C(F)(F)C(F)(F)COC(=O)C=C
[1]
  AC50: 4.37 µM (active)
DIO3 (gene 1735)
  AC50: 32.8 µM (active)
[2]
  AC50: 4.28 µM (active)
[4]
  AC50: 4.78 µM (active)
[3]
  AC50: 2.2 µM (active)

## Cc1ccc(S(=O)(=O)OCC(F)(F)C(F)(F)C(F)(F)C(F)(F)C(F)(F)C(F)F)cc1
[1]
  outcome: inactive
[2]
  outcome: inactive
[3]
  outcome: inactive

## O=S(=O)(OCCOC(F)(F)F)C(F)(F)F
[1]
  outcome: inactive
[3]
  outcome: inactive

## O=C(O)C(F)(F)C(F)(F)C(F)(F)F
[1]
  outcome: inactive
[2]
  outcome: inactive
[3]
  outcome: inactive

## O=S(=O)(OCC(F)F)C(F)(F)F
[1]
  outcome: inactive
[2]
  outcome: inactive
[3]
  outcome: inactive

## NC(=O)C(F)(F)C(F)(F)C(F)(F)C(F)(F)F
[1]
  outcome: inactive
[3]
  outcome: inactive

## N=C(N)C(F)(F)C(F)(F)C(F)(F)C(F)(F)C(F)(F)C(F)(F)C(F)(F)F
[1]
  outcome: inactive
[2]
  AC50: 24.5 µM (active)
[4]
  AC50: 23.9 µM (active)
[3]
  outcome: inactive

## O=C(O)C(F)(F)C(F)(F)C(F)F
[1]
  outcome: inactive
[2]
  outcome: inactive
[3]
  outcome: inactive

## O=C(O)C(F)(F)C(F)(F)C(F)(F)C(F)(F)C(F)(F)C(F)(F)C(F)(F)C(F)(F)C(F)(F)C(F)F
[1]
  outcome: inactive
DIO3 (gene 1735)
  AC50: 138 µM (active)
[2]
  outcome: inactive
[4]
  outcome: inactive
[3]
  outcome: inactive

## O=C(O)C(F)(F)C(F)(F)C(F)(F)C(F)(F)C(F)(F)C(F)(F)C(F)(F)C(F)(F)C(F)(F)C(F)(F)C(F)(F)C(F)(F)F
DIO3 (gene 1735)
  AC50: 32.8 µM (active)

## CC(C)(C)C(=O)CC(=O)C(F)(F)C(F)(F)C(F)(F)F
[1]
  AC50: 22.5 µM (active)
[2]
  AC50: 21.9 µM (active)
[4]
  AC50: 23.9 µM (active)
[3]
  outcome: inactive

## C=C(C)C(=O)OCC(F)(F)C(F)(F)C(F)(F)F
DIO3 (gene 1735)
  outcome: inactive

## FC(F)(F)C(F)(F)C(F)(F)C(F)(F)C(F)(F)CCI
[1]
  outcome: inactive
[2]
  AC50: 21.8 µM (active)
[4]
  AC50: 23.9 µM (active)
[3]
  outcome: inactive

## OCC(F)(F)C(F)(F)C(F)(F)F
[1]
  outcome: inactive
[4]
  outcome: inactive
[3]
  outcome: inactive

## CCCCCCOC(=O)c1ccccc1O
[19]
  outcome: inactive
